The target of assay [1] is Tyrosine-protein kinase SYK (Homo sapiens) (UniProt P43405). The following applies: at 10 µM.
Assay [2] addresses T1, Mitogen-activated protein kinase kinase kinase 7 (Homo sapiens) (UniProt O43318).
T1 sequence (whole entry): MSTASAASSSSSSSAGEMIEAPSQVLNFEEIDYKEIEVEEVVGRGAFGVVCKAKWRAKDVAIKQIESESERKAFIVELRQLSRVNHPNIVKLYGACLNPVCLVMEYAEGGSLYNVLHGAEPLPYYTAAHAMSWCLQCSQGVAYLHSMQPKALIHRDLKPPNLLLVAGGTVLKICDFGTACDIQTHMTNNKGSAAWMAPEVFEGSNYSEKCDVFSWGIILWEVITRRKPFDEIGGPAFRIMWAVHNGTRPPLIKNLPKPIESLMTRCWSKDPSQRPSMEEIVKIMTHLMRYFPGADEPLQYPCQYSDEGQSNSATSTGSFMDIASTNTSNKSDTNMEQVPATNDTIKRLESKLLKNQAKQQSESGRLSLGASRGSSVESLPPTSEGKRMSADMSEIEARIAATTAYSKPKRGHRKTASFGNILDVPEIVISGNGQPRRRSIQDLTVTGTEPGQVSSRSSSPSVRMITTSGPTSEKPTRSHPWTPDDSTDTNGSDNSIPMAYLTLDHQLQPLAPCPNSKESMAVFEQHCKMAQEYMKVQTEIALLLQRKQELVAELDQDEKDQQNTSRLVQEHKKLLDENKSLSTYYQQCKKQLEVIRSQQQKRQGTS
The following applies: at 1 µM.

For assay [3], the target named is T1, Mitogen-activated protein kinase kinase kinase 7 (Homo sapiens). The settings on record: at 10 µM.
Assay [4] addresses T2, Serine/threonine-protein kinase TAO1 (Homo sapiens) (UniProt Q7L7X3).
T2 sequence (whole entry): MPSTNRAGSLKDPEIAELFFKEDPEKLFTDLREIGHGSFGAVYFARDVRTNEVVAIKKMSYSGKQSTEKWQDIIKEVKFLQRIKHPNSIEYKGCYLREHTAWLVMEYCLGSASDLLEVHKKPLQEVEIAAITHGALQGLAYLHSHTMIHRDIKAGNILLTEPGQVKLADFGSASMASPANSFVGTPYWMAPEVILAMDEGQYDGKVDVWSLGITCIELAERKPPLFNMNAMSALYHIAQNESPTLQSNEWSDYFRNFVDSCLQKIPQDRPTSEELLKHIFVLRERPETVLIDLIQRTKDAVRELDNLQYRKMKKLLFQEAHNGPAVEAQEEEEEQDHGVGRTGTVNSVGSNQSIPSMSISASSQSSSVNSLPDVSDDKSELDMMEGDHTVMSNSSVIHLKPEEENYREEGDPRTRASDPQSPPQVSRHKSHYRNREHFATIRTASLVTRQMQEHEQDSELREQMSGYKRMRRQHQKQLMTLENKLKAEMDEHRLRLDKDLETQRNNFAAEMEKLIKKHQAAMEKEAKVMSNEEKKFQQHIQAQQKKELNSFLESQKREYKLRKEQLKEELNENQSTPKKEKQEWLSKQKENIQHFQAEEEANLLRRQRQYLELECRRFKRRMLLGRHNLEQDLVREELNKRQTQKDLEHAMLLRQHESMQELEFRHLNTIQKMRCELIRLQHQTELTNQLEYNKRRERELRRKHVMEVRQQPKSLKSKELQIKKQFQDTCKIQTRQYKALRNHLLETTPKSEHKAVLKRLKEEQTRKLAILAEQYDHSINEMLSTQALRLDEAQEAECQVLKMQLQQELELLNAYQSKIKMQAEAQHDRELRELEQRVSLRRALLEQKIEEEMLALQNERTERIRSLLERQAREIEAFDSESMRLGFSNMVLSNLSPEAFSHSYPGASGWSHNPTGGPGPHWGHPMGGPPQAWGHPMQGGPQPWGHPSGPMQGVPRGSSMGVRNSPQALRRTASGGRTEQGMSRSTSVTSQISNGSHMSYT
The settings on record: at 1 µM.

Assay [5] deals with T2, Serine/threonine-protein kinase TAO1 (Homo sapiens). The following applies: at 10 µM.
The target in assay [6] is T3, Serine/threonine-protein kinase TAO2 (Homo sapiens) (UniProt Q9UL54).
T3 sequence (whole entry): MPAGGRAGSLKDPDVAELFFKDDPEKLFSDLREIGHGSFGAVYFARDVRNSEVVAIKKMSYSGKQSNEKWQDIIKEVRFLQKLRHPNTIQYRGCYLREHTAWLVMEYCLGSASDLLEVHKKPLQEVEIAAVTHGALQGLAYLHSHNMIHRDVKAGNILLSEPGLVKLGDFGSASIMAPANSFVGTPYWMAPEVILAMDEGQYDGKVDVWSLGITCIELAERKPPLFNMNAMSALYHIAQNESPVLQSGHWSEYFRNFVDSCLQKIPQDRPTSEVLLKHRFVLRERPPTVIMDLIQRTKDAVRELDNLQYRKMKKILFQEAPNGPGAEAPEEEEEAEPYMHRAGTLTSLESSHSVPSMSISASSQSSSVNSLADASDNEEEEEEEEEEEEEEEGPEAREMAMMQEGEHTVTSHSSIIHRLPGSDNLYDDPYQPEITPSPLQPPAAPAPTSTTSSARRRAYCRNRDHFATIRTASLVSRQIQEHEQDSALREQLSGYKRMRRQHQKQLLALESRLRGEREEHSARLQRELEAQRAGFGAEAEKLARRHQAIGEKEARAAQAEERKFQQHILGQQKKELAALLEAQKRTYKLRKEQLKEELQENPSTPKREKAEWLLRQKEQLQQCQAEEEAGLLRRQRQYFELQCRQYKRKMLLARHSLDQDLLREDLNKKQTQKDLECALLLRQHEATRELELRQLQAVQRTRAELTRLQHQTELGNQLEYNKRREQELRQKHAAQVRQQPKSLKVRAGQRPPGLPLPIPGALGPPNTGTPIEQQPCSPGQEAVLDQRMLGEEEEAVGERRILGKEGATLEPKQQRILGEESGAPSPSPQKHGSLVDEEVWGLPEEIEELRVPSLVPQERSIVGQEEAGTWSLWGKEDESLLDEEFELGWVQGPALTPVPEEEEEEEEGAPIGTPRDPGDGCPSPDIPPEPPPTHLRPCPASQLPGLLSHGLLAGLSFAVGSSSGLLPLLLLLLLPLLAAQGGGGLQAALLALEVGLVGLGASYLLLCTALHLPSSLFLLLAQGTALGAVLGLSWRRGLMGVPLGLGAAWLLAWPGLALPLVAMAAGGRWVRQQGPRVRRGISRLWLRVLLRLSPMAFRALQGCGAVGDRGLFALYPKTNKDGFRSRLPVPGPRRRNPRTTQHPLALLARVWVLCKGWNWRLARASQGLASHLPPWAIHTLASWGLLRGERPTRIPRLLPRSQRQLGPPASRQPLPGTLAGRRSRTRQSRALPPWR
The settings on record: at 10 µM.

Assay [7] has as its target T4, Serine/threonine-protein kinase TAO3 (Homo sapiens) (UniProt Q9H2K8).
T4 sequence (whole entry): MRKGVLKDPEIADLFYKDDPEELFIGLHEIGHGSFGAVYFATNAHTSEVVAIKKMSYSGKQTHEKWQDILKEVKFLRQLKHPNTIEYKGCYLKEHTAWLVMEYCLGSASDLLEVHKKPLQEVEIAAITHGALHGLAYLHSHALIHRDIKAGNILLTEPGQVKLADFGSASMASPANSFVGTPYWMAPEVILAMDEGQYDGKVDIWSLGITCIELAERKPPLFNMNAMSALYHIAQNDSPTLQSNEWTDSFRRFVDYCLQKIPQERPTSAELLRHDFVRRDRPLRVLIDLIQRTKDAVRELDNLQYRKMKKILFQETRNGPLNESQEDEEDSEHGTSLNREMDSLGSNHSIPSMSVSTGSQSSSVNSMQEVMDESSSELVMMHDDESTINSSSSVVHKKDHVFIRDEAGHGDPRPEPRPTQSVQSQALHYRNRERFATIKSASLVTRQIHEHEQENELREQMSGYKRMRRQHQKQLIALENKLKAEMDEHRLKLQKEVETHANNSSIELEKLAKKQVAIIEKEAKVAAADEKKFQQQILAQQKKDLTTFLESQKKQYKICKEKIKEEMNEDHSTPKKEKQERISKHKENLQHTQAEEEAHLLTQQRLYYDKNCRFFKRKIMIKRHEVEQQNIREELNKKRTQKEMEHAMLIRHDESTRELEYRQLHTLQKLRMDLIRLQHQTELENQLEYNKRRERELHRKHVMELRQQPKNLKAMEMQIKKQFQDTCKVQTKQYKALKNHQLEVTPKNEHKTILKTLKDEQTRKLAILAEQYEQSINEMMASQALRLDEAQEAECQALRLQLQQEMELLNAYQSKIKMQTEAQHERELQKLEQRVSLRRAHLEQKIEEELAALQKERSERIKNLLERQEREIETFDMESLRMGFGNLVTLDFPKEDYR
The settings on record: at 1 µM.

Assay [8] deals with T4, Serine/threonine-protein kinase TAO3 (Homo sapiens). The settings on record: at 10 µM.
Assay [9] addresses T5, Serine/threonine-protein kinase TBK1 (Homo sapiens) (UniProt Q9UHD2).
T5 sequence (whole entry): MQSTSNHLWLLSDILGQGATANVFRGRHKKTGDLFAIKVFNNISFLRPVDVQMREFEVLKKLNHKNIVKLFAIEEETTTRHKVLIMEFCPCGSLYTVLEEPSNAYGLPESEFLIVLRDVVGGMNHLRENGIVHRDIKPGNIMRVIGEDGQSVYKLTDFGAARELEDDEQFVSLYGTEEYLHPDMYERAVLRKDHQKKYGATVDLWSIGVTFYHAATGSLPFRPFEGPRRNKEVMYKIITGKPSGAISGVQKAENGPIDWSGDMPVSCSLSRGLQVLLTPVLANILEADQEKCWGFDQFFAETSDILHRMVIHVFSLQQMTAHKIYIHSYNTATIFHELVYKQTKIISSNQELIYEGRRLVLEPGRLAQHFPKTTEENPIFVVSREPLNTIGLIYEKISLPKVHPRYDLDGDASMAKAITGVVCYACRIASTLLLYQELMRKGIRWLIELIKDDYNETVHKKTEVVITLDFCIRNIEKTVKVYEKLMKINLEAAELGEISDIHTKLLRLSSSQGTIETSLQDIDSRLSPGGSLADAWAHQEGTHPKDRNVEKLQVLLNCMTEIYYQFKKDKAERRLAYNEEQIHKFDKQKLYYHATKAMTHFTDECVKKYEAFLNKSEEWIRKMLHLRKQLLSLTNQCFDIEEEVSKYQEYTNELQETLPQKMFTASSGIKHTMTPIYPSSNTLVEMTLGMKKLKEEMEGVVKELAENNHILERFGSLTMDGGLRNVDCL
The settings on record: at 1 µM.

Drawing on ChEMBL document CHEMBL2218924, “A broad activity screen in support of a chemogenomic map for kinase signalling research and drug discovery” (Biochem J, 2013), this text covers residual activity for one molecule.

For the molecule `Cn1nc2c3c(cccc31)C(=O)c1ccccc1-2`, the residual activity in assay [1] turned out to be 100%; in [2], 87%; in assay [3], 46%; in [4] it was 94%; in assay [5] it was 88%; in [6] it was 95%. For the same molecule, the values for the residual activity in assay [7], in assay [8] and in [9] were 91%, 90% and 67%, respectively.
